Bioassay records (PubChem)
CYP2C19 act – activators of human cytochrome P450 2C19 | P33261 | activation factor at 5 µM | 96,000 tested, under 10 active | recombinant CYP2C19, luciferin-H EGE luminescence; hits give high values; 0 = fully inhibited enzyme, 1 = untreated enzyme;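 active means activation factor of at least 2 at 5 µM in the primary screen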;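 further: 0 = wells with 2.5 mM tranylcypromine and 1 = vehicle-only wells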
Target sequence (P33261 whole entry, looked up): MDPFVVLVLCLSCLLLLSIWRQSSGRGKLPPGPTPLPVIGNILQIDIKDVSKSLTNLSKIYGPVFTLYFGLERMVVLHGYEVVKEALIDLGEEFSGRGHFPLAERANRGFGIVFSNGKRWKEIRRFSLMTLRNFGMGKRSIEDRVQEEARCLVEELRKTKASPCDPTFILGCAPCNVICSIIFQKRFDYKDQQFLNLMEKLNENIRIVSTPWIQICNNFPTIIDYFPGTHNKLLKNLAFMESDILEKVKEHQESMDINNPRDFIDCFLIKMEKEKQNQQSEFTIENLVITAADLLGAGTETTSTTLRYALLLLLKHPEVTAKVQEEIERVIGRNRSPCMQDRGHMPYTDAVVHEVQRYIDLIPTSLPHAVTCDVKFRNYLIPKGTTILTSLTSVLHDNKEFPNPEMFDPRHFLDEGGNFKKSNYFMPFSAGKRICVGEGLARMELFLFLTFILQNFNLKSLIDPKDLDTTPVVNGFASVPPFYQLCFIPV
CYP2C9 inh – blocks human cytochrome P450 2C9 | P11712 | inhibition, % at 5 µM | 96,000 compounds, 20% hits | CYP2C9 Supersomes, luciferin-H conversion, luminescence | AID 777;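 active means blocking of liver enzyme CYP2C9 beyond about 50% at 5 µM, limit read from the data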
CYP2C9 activ – activators of human CYP2C9 | recombinant CYP2C9, luciferin-H conversion, luminescence; hits give high values; factor 1 = untreated enzyme, 0 = blocked | activation factor at 5 µM | 96,000 compounds, 1.4% hits;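 active means activation factor of 2 or more for CYP2C9 at a 5 µM dose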;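 further: 0 = sulfaphenazole-blocked wells and 1 = vehicle-only wells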
EphB4 ephrin blk – blocks human EphB4 binding to ephrin-B2 | 97,000 compounds, 0.15% hits | EphB4 LBD / TNYL-RAW-Alexa532 peptide, fluorescence polarization | inhibition, % at 7 µM;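 active means inhibition above the screen-wide mean inhibition plus 3 SD, cut at about 15% in these data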;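 further: 0% = DMSO wells and 100% = excess unlabeled TNYL-RAW peptide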
CYP2C19 inh – human CYP2C19 inhibition | P33261 | CYP2C19 Supersomes, luciferin-H EGE luminescence, 30 min | inhibition, % at 5 µM | 96,000 compounds, 21% hits | AID 778;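 active means CYP2C19 inhibition above a set limit at 5 µM in the primary screen, cut at about 50% in these data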;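 further: plate controls were negative control wells for no effect and 2.5 mM tranylcypromine positive control for full effect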
The depositor's hits bear a star; . = no result shown. In the library only some 27% were active in any assay of this set; here they are far more common.

SMILES	CYP2C19 act	CYP2C9 inh	CYP2C9 activ	EphB4 ephrin blk	CYP2C19 inh
O=S(=O)(NC1CCCCC1)c1ccc(-c2csnn2)s1	0	61*	0.4	3	100*
Cc1ccccc1NC(=O)CSCC(=O)Nc1ccccc1C	0.3	40	0.6	0	72*
CCOC(=O)c1cc(-c2ccc(F)cc2)n(CC(=O)Nc2nccs2)c1C	.	.	.	2	.
CN(C)c1ccc(NC(=O)CSCc2nc3c(nnn3Cc3ccc(F)cc3)c(=O)[nH]2)cc1	0.6	59*	0.4	-1	44
Cc1cc(C)n2nc(SCN3C(=O)c4ccccc4C3=O)nc2n1	0.2	-7	1.1	-5	83*
CCOC(=O)/C=C1\NC(=O)CS1	1.1	-3	1	5	-7
CCOC(=O)COc1ccc2c(c1)c(C(=O)OCC)c(C)n2CC	0.2	40	0.6	4	80*
COc1cc(-c2c(C#N)c(=O)[nH]c3c2c(C)nn3-c2ccccc2)ccc1O	0.9	27	0.7	-4	5
CSCCC1NC(=O)NC1=O (configuration not stated)	1.1	-15	1.2	.	-10
CCOC(=O)c1c(-c2ccc(C)o2)csc1NC(=S)NC(=O)c1ccccc1Br	0.8	71*	0.3	-6	25
COC(=O)c1ccccc1NC(=O)CN1C(=O)C2CCCN2c2ncc(Cl)cc21 (configuration not stated)	0.5	67*	0.3	2	48
CCN(CC)S(=O)(=O)c1cc(Br)ccc1OC	0	-149	2.5*	-4	98*
CN(C)N=Nc1ccc(S(=O)(=O)N2CCSC2C(=O)O)cc1 (configuration not stated)	.	.	.	-8	.
CCOC(=O)C1=C(N)OC2=C(C(=O)CC(C)(C)C2)C1c1ccco1 (configuration not stated)	0.8	36	0.6	0	21
CCCCn1nnc(NC(=O)c2cc3ccccc3o2)n1	1.1	8	0.9	4	-10
COc1cccc(-n2c(SCC(=O)NCc3ccco3)nnc2-c2c[nH]c3ccccc23)c1	0.3	59*	0.4	1	66*
O=C(OCCN(C1=NS(=O)(=O)c2ccccc21)c1ccccc1Cl)c1ccc(Cl)cc1	0.6	87*	0.1	4	44
CNC(=O)c1ccc(-c2ccc(F)cc2)s1	0.6	12	0.9	1	40
O=c1[nH]c2cc(Cl)ccc2n1-c1ccccc1	0.5	14	0.9	-2	50*
CCOC(=O)C1CCCN(c2c(N3CCc4ccccc4C3)c(=O)c2=O)C1 (configuration not stated)	0.7	50	0.5	9	35
COc1ccc(OC)c(S(=O)(=O)N2CCC(C(=O)N3CCc4ccccc4C3)CC2)c1	0.2	-8	1.1	-1	78*
COc1ccc(NC(=O)CCc2nc(-c3ccc(C)cc3)no2)c(OC)c1	0.8	12	0.9	-3	24
COCCNC(=O)C(c1ccc(O)cc1)N(Cc1ccco1)C(=O)CCC(=O)Nc1nccs1 (configuration not stated)	1	12	0.9	10	3
COc1ccccc1OCCc1nnc(N)s1	1.3	-44	1.4	4	-33
CCCCCCNC(=O)Cc1nc2nc(C)cc(C)n2n1	1.1	-15	1.2	-3	-12
SMILES	CYP2C19 act	CYP2C9 inh	CYP2C9 activ	EphB4 ephrin blk	CYP2C19 inh
Cc1cc(NC(=O)COC(=O)C(Nc2ccc(C(F)(F)F)cc2Cl)C(C)C)no1 (configuration not stated)	0.4	52*	0.5	9	57*
Cn1c(Cn2c(=O)sc3ccccc32)nnc1SCc1ccccn1	1.1	8	0.9	6	-8
Cc1ccc(-n2c(N)c(C(=O)N3CCN(C)CC3)sc2=S)cc1	1	3	1	9	-5
CCCn1c(SCC(=O)Nc2ccc3c(c2)OCCO3)nnc1-c1ccco1	0.3	92*	0.1	-1	73*
O=C(CNC(=O)c1ccco1)NCCCc1ccccc1	0.5	20	0.8	-10	47
Cc1cc(C)nc(NS(=O)(=O)c2ccc(NC(=O)COc3ccccc3)cc2)n1	1	18	0.8	-6	0
O=C(NCc1ccco1)c1nnc(Cc2ccc(Cl)cc2)o1	0.8	-31	1.3	6	23
CCc1ccc(NC(=O)CN(c2ccc3c(c2)OCO3)S(=O)(=O)c2c(C)noc2C)cc1	1	-1	1	-4	0
Clc1ccc(CSc2nnnn2-c2ccc3c(c2)OCO3)c(Cl)c1	0.1	88*	0.1	2	89*
CC(C)N(Cc1nc(-c2ccccc2)no1)S(=O)(=O)c1ccccc1	0.4	68*	0.3	5	58*
Fc1ccc(Nc2ncnc3sc4c(c23)CCC4)cc1	0.1	61*	0.4	0	88*
COC(=O)c1ccc(/C(O)=C(\C#N)c2nc3ccccc3s2)cc1	1	58*	0.4	4	3
O=C1CSC(c2ccccn2)N1c1ccc(Cl)c(Cl)c1 (configuration not stated)	0.4	9	0.9	3	63*
c1ccc2c(-c3nc4ncccc4o3)cccc2c1	1	-228	3.3*	-6	-1
CCCn1nc(NS(C)(=O)=O)c2cc3cccc(C)c3nc21	0.7	65*	0.3	-2	32
CN(C1CCCCC1)S(=O)(=O)c1ccccc1	0.5	14	0.9	-1	49
CCN(CC)c1ccc(C(=O)n2cnc3ccccc32)cc1	0.2	75*	0.3	.	85*
CCN(CC)S(=O)(=O)N1CCC(C(=O)NC2CCCC2)CC1	1	11	0.9	-2	2
CCOc1ccc(CCNC(=O)C2CCCN(c3nnc(-n4cccc4)s3)C2)cc1OCC (configuration not stated)	0.5	60*	0.4	-8	49
CCOc1ccc(NC(=O)CSc2nnc(Cc3cccn3C)n2-c2ccc(OC)cc2)cc1	1.1	5	0.9	4	-6
CCOC(=O)c1ccc(OCc2c(C)noc2C)cc1	0.3	79*	0.2	-1	75*
O=C(Nc1cccc(Cl)c1)OCc1cnc(Cl)s1	0.7	24	0.8	5	28
Cc1occc1C(=O)Nc1sc2c(c1C(N)=O)CCC(C(C)(C)C)C2 (configuration not stated)	0.9	58*	0.4	4	7
CCOC(=O)N1CCN(C(=O)CSc2nc3c(c(=O)n2-c2ccccc2OC)SCC3)CC1	0.9	34	0.7	-2	12
CCOc1ccc(NC(=O)CN(C)CC(=O)NC2CCCc3ccccc32)cc1OCC (configuration not stated)	0.8	86*	0.1	-7	23
CCOC(=O)c1ccccc1NC(=O)COC(=O)C1=COCCO1	0.9	68*	0.3	2	15
CCc1nnc(NC(=O)CSc2nnc(-c3cc4ccccc4cc3O)n2CC)s1	0.5	90*	0.1	.	52*
CCn1nc(C(=O)OCC(=O)c2c[nH]c3ccccc23)c2ccccc2c1=O	0.7	72*	0.3	-5	32
CCC(Oc1ccccc1)C(=O)N1CCN(c2ccccn2)CC1 (configuration not stated)	0.2	85*	0.1	-2	79*
